Data on six molecules can be found in PubChem BioAssay AID504336 (NMMLSC, 2011).

A number with no mark means an inactive call.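 How the source made its calls: active means compounds whose GFP signal falls below 65% of the DMSO control level; inconclusive means fewer than 70 yeast cells counted in the well; inactive means the rest.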

The nature of this assay: TOR branch reporter RPL19A-GFP response – cell-based, S. cerevisiae, third cherry pick, flow cytometry, confirmation (AID 504336).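 Further: median GFP fluorescence of all gated yeast cells by flow cytometry; ratio of well median fluorescence to plate mean of DMSO wells with DMSO = 100%.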 The following applies: S. cerevisiae RPL19A-GFP strain, 3 h, at 10 µM, stronger effect = lower value.
Regarding `CN(C)C(=O)Oc1ccnc2cc(Cl)ccc12`, the GFP response relative to DMSO was 102%.

With `Cc1ccc2c(c1N)C(=O)c1ccccc1C2=O`, the GFP response relative to DMSO was 101%.

Regarding `CN(C)C(=O)Oc1ccc(Cl)c2cccnc12`, the GFP response relative to DMSO was 101%.

As to `CN1CCN(c2ncnc3ccc(Br)cc23)CC1`, the GFP response relative to DMSO was 99.3%.

Regarding `CCN1CCN(c2ncnc3ccc(Br)cc23)CC1`, the GFP response relative to DMSO is 100%.

Consider `C/C(O)=C(\C#N)C(=O)Nc1cc(Br)ccc1Br`, for which the GFP response relative to DMSO was 97.5%.
